# “And” between values parts separate entries of the source, which are not always exact repeats. Identical values can stand only once. Results filed as inconclusive are left out. Some compounds were tested as several samples or in several runs, with calls that do not always agree. The source made the active and inactive calls. Calls follow the shape of the dose curve; as a rule, active = well fitted curve in the direction sought with a large enough effect; inconclusive = small, poorly fitted or top-dose-only effect, or another doubt; inactive = no such curve, though single readings can be large; an effect the other way counts as inactive or inconclusive.
# Experiments:
# [1] = Viability qHTS for spleen associated tyrosine kinase inhibitor (SYKi) naive MV4-11 cells (AID 1963823); also: nearly all actives have a fitted effect of over 40% in size
# Summary of the method: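 qHTS, SYK inhibitor-naive MV4-11; 500 cells/well; 72 hr compound exposure, 37 C; CellTiter-Glo added, 10 min RT; luminescence read.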
# [2] = Viability qHTS for spleen associated tyrosine kinase inhibitor (SYKi) drug resistant MV4-11 cells (AID 1963824); also: nearly all actives have a fitted effect of over 35% in size
# Summary of the method: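 SYK inhibitor-resistant MV4-11 AML cells, 500 per well, added to predispensed compounds and incubated 72 hr at 37 C, 5% CO2. Viability measured by CellTiter-Glo luminescence after 10 min at room temperature.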
# [3] = Cellular viability qHTS for adrenocortical cancer (ACC) cell line SW-13 (AID 1963989); conditions: SW-13 ACC cells viability, CellTiter-Glo, 48 h; activity (max response): stronger effect = lower value; also: nearly all actives have a fitted effect of over 65% in size;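 as to activity (max response): cells grown in serum-free medium with ITS supplement; % is scaled to controls: 0 for no effect and ±100 for the full control effect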
# Summary of the method: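 Viability was read as CellTiter-Glo luminescence after 48 h compound treatment (up to 46 uM final) of SW-13 cells grown serum-free; titration curves were fit with a four-parameter logistic model to give IC50 and efficacy.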
# [4] = Cellular viability qHTS for adrenocortical cancer (ACC) cell line NCI-H295R (AID 1963990); also: nearly all actives have a fitted effect of over 60% in size
# Summary of the method: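 CellTiter-Glo ATP luminescence, read 48 h after compound addition, measured viability of NCI-H295R adrenocortical cells grown serum-free with ITS. Final concentrations spanned up to 46 uM. Data normalized to DMSO and doxorubicin, fitted for IC50 and maximal response.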
# Potency is read from the fitted curve at half-maximal effect.
SMILES,Potency [1],Potency [2],activity (max response) [3],Potency [4],Potency [3]
Cc1nc(-c2cccnc2)sc1C(=O)Nc1ccccc1-c1cn2c(CN3CCOCC3)csc2n1,inactive,inactive,-5.59% (inactive),inactive,
O=c1c(-c2ccc(O)cc2)coc2c([C@@H]3O[C@H](CO)[C@@H](O)[C@H](O)[C@H]3O)c(O)ccc12,inactive,inactive,3.16% (inactive),inactive,
Nc1nccc2c1ncn2[C@@H]1C=C(CO)[C@@H](O)[C@H]1O,166 nM (active),209 nM (active),,,7.94 µM (active)
Cc1c(F)cc(C(=O)NC2CC2)cc1-c1ccc(C(=O)NCC(C)(C)C)cn1,164 nM (active),461 nM (active),1.4% (inactive),inactive,
NS(=O)(=O)c1cc2c(cc1Cl)NC(CC1CCCC1)NS2(=O)=O (stereo not given),inactive,inactive,10.5% (inactive),,
c1cc(-c2cnn3cc(-c4ccc(N5CCNCC5)cc4)cnc23)c2cccnc2c1,662 nM (active),920 nM (active),,6.31 µM (active),22.4 µM (active)
CC[C@@H](C)Nc1cc(C(=O)NC2CC3CCC(C2)N3c2ccc(C(=O)C3CC3)cn2)c(C)cc1C(N)=O (stereo not given in full),41.7 nM (active),20.6 nM (active),,0.355 µM (active),0.355 µM (active)
COc1cc(OC)c(/C=C/S(=O)(=O)Cc2ccc(OC)c(NCC(=O)O)c2)c(OC)c1,92 nM (active) and 105 nM (active),51.7 nM (active) and 118 nM (active),,0.0224 µM (active),0.02 µM (active)
CCC(Cc1c(I)cc(I)c(N)c1I)C(=O)O (stereo not given),inactive,inactive,1.75% (inactive),,
COc1ccc(C(=O)NCc2ccc(OCCN(C)C)cc2)cc1OC,inactive,inactive,1.66% (inactive),inactive,
CCOC(=O)C1=C(C)NC(C)=C(C(=O)OCC)C1c1ccccc1/C=C/C(=O)OC(C)(C)C,9440 nM (active),4730 nM (active),,6.51 µM (active),16.4 µM (active)
NC(=O)N/N=C/c1ccc([N+](=O)[O-])o1,27.3 µM (active) and inactive,21700 nM (active),4.16% (inactive),8.91 µM (active),35.5 µM (active)
CC(C)=CCC[C@](C)(O[C@@H]1O[C@H](CO[C@@H]2O[C@H](CO)[C@@H](O)[C@H](O)[C@H]2O)[C@@H](O)[C@H](O)[C@H]1O)[C@H]1CC[C@]2(C)[C@@H]1[C@H](O)C[C@@H]1[C@@]3(C)CC[C@H](O[C@@H]4O[C@H](CO)[C@@H](O)[C@H](O)[C@H]4O[C@@H]4O[C@H](CO)[C@@H](O)[C@H](O)[C@H]4O)C(C)(C)[C@@H]3CC[C@]12C,inactive,inactive,-6.63% (inactive),inactive,
O=C(NCCc1c[nH]c2ccccc12)c1cccnc1,1.9 nM (active),inactive,-4.89% (inactive),inactive,
Cc1ccccc1OCC(O)CO (stereo not given),inactive,inactive,-4.04% (inactive),inactive,
O=C1c2ccccc2C(=O)C1c1ccc(Br)cc1,inactive,inactive,7.53% (inactive),inactive,
C[C@H](CCC(=O)O)[C@H]1CC[C@H]2[C@@H]3C(=O)C[C@@H]4CC(=O)CC[C@]4(C)[C@H]3CC(=O)[C@]12C,inactive,inactive,15.5% (inactive),inactive,
CCN1CCCC(OC(=O)C(c2ccccc2)c2ccccc2)C1 (stereo not given),inactive,inactive,-12.5% (inactive),inactive,
CONC(=O)Nc1ccc(-c2sc3c(c2CN(C)Cc2ccccc2)c(=O)n(-c2ccccc2)c(=O)n3Cc2c(F)cccc2F)cc1,16600 nM (active),16600 nM (active),-8.17% (inactive),inactive,
CC(=O)OCC(=O)[C@@]12OC(C)(C)O[C@@H]1C[C@H]1[C@@H]3C[C@H](F)C4=CC(=O)C=C[C@]4(C)[C@@]3(F)[C@@H](O)C[C@@]12C,inactive and 93.4 nM (active),inactive,10.5% (inactive) and 8.23% (inactive),,
CCOC(=O)[C@H](CCc1ccccc1)N[C@@H](C)C(=O)N1[C@H](C(=O)O)C[C@@H]2CCC[C@@H]21,inactive,inactive,3.72% (inactive) and 7.5% (inactive),inactive,
FC(F)(F)c1ccc(CNc2ccc(Cc3c[nH]c4ncccc34)cn2)cc1,259 nM (active) and 116 nM (active),206 nM (active) and 291 nM (active),,11.2 µM (active),10 µM (active)

# Source: PubChem BioAssay (NCATS)
